GDH-TPI counter-1: GDH-TPI coupling enzyme inhibitors, primary screen, artefact control for M. tuberculosis FBA inhibitor project, biochemical, absorbance, full deck. GDH-TPI coupled enzyme counterscreen, NADH absorbance. inhibition, % at 4.8 µM. actives 1.2% (n = 360,000). AID 588335, 2011; in the data active = inhibition above about 30%;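 also: 0% = DMSO wells and 100% = wells lacking the enzyme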
RecA splice inh: Mtb RecA intein splicing inhibitors, primary screen, biochemical, fluorescence, HTS. Protein RecA (Mycobacterium tuberculosis (strain ATCC 25618 / H37Rv)), P9WHJ3. cell-free RecA intein splicing. inhibition, % (concentration not given with the values). actives 0.75% (n = 290,000); in the data active = inhibition above about 30%;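 also: 0% = vehicle wells and 100% = reference inhibitor control wells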
Mtb FBA inh: Mtb FBA enzyme inhibitors, primary screen, biochemical, fluorescence, strain H37Rv; purified M. tuberculosis FBA, fluorescence read-out; inhibition, % at 1 µM; actives 2.3% (n = 360,000); in the data active = inhibition above about 27%;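 also: 0% = vehicle and 100% = reference inhibitor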
Target sequence (P9WQA3 whole entry, looked up): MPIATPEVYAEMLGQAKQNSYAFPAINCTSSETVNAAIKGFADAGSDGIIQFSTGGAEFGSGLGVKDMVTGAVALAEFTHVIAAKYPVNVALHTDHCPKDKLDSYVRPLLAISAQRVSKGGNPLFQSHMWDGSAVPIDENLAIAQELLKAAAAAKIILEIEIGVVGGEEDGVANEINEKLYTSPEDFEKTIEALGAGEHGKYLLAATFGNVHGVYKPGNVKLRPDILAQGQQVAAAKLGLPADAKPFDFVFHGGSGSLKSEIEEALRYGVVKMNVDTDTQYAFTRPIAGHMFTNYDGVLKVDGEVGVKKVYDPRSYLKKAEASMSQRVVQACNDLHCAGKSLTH
Rv3671c protease: Rv3671c serine protease inhibitors, primary screen, biochemical, fluorescence polarization, M. tuberculosis H37Rv. P9WHR9. inhibition, % at 5.96 µM. actives 0.048% (n = 320,000). AID 2606, 2010; in the data active = inhibition above about 38%;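 also: extracellular domain of Rv3671c used as enzyme; 0% = enzyme with DMSO and 100% = no enzyme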
Mtb UGM inh: M. tuberculosis UGM enzyme inhibitors, primary screen, biochemical, fluorescence polarization, single point; actives 0.06% (n = 320,000); inhibition, % at 10 µM; AID 504406, 2011; purified UGM, fluorescence polarization probe displacement; in the data active = inhibition above about 10%, passing the limit was not always enough
Mtb betalactam: beta-lactam sensitization of Mtb H37Rv, H37Rv; actives 0.27% (n = 330,000); inhibition, % at 25 µM; AID 434955, 2010; M. tuberculosis H37Rv growth with meropenem, percent inhibition;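 also: growth measured after seven days incubation then overnight dye step; 0% = bacteria only wells and 100% = bacteria with antibiotic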
Mtb FBA inh conf: M. tuberculosis aldolase blockers, biochemical, fluorescence, strain H37Rv, confirmation. actives 78% (n = 5,600). purified M. tuberculosis FBA, fluorescence read-out. inhibition, % at 1 µM. AID 651616, 2012. shares compounds with Mtb FBA inh; in the data active = inhibition above about 27%;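 also: 0% = vehicle wells and 100% = reference inhibitor wells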
GDH-TPI counter-2: GDH-TPI coupling enzyme inhibitors, artefact control for M. tuberculosis FBA inhibitor project, biochemical, fluorescence, high throughput; shares compounds with Mtb FBA inh; GDH-TPI coupled enzyme counterscreen; actives 81% (n = 5,600); inhibition, % at 1 µM; in the data active = inhibition above about 10%
GDH-TPI DR: GDH-TPI coupling enzyme inhibitors, dose response, artefact control for M. tuberculosis FBA inhibitor project, biochemical, fluorescence, IC50; actives 79% (n = 170); shares compounds with Mtb FBA inh; IC50, µM; GDH-TPI coupled enzyme assay, artifact counterscreen
* hit, by the source's call. Rows were chosen to be rich in hits. Some 4% of all compounds tested hit in one or more screens of this group. Unless noted, no rule for the calls is given here.

O=C(Cc1ccc(F)cc1)N[C@@H]1c2ccccc2CC[C@@H]1OCc1ccccc1 was read as GDH-TPI counter-1 3 and Mtb FBA inh -2.
`CCNC(=S)N/N=C/c1cc(C)n(-c2ccc(Cl)cc2)c1C` gave GDH-TPI counter-1 6, RecA splice inh 9, Mtb FBA inh -1, Rv3671c protease 3, Mtb UGM inh 3 and Mtb betalactam -5.
Screening O=C1CC(O)(C(F)F)Oc2ccc3ccccc3c21 (centres undefined) returned GDH-TPI counter-1 6, RecA splice inh -1, Mtb FBA inh 44*, Rv3671c protease -9, Mtb UGM inh inconclusive, Mtb betalactam 52, Mtb FBA inh conf 31* and GDH-TPI counter-2 22*.
Screening Cc1ncc(C(=O)O)c(C(=O)O)c1N returned GDH-TPI counter-1 6, RecA splice inh -8, Mtb FBA inh 34*, Rv3671c protease 1, Mtb UGM inh -1, Mtb betalactam 9, Mtb FBA inh conf 19 and GDH-TPI counter-2 15*.
`O=C(N/N=C/c1ccncc1)c1cnccn1` gave GDH-TPI counter-1 4, RecA splice inh 1, Mtb FBA inh 6, Rv3671c protease -1, Mtb UGM inh -1 and Mtb betalactam 7.
COCCn1nnnc1CN(Cc1cc2cc(OC)c(OC)cc2[nH]c1=O)C1CCCC1 was read as GDH-TPI counter-1 4, RecA splice inh -33, Mtb FBA inh 39*, Rv3671c protease -1, Mtb UGM inh 3, Mtb betalactam 3, Mtb FBA inh conf 73* and GDH-TPI counter-2 70*.
Screening Cc1ccc(-n2nc3ccc(N)cc3n2)cc1 returned GDH-TPI counter-1 20, RecA splice inh -30, Mtb FBA inh 64*, Rv3671c protease -2, Mtb UGM inh 3, Mtb betalactam -5, Mtb FBA inh conf 39* and GDH-TPI counter-2 23*.
Screening COc1cc(NC(=O)C2CCCN2S(=O)(=O)c2ccc3c(c2)CC(C)N3C(C)=O)cc(OC)c1 (centres undefined) returned GDH-TPI counter-1 1, RecA splice inh 1, Mtb FBA inh 3, Rv3671c protease -10, Mtb UGM inh -1 and Mtb betalactam 4.
Screening O=c1c(-c2ccc(Br)cc2)coc2c(CN3CCOCC3)c(O)ccc12 returned GDH-TPI counter-1 0, RecA splice inh -3, Mtb FBA inh 19, Rv3671c protease 2, Mtb UGM inh 1 and Mtb betalactam -3.
`O=C(Nc1ccc2oc(-c3cccnc3)nc2c1)c1ccco1` gave GDH-TPI counter-1 4, RecA splice inh -1, Mtb FBA inh 29*, Rv3671c protease -8, Mtb UGM inh -3, Mtb betalactam -15, Mtb FBA inh conf -2 and GDH-TPI counter-2 -6.
`CN1c2ccccc2Oc2nnc(N3CCN(Cc4ccccc4)CC3)cc21` gave GDH-TPI counter-1 6, RecA splice inh -15, Mtb FBA inh 57*, Rv3671c protease 4, Mtb UGM inh 2, Mtb betalactam 5, Mtb FBA inh conf 87* and GDH-TPI counter-2 82*.
`Cc1cc(=O)oc2cc(NC(=O)C(CCCN=C(N)N)NC(=O)OCc3ccccc3)ccc12` (centres undefined) gave GDH-TPI counter-1 18, RecA splice inh 6, Mtb FBA inh 37*, Mtb UGM inh 2, Mtb betalactam 68, Mtb FBA inh conf 38* and GDH-TPI counter-2 23*.
`O=C1NC(c2ccc3ccccc3c2)Nc2ccccc21` (centres undefined) gave GDH-TPI counter-1 8, Mtb FBA inh 50*, Mtb FBA inh conf 71* and GDH-TPI counter-2 87*.
CCn1nc(C)cc1C(=O)N1CCCC(C(=O)c2ccccc2SC)C1 (centres undefined) was read as GDH-TPI counter-1 -10, RecA splice inh 1, Mtb FBA inh 0, Rv3671c protease 5, Mtb UGM inh -1 and Mtb betalactam 1.
`CC1CCCN(Cc2c(O)ccc3c(=O)c(-c4nc5ccccc5s4)c(N)oc23)C1` (centres undefined) gave GDH-TPI counter-1 39*, RecA splice inh 0, Mtb FBA inh 33*, Rv3671c protease -7, Mtb UGM inh 0, Mtb betalactam 100, Mtb FBA inh conf 136* and GDH-TPI counter-2 84*.
N#C/C(=C\c1ccncc1)c1nc2ccccc2o1 was read as GDH-TPI counter-1 6, RecA splice inh 28, Mtb FBA inh 10, Rv3671c protease 2, Mtb UGM inh 0 and Mtb betalactam -2.
COCCn1c(=NC(=O)c2ccc3c(c2)OCCO3)sc2cc(S(N)(=O)=O)ccc21 was read as GDH-TPI counter-1 45*, RecA splice inh 6, Mtb FBA inh 109*, Rv3671c protease -8, Mtb UGM inh -2, Mtb betalactam 0, Mtb FBA inh conf 76* and GDH-TPI counter-2 50*.
Screening Cc1ccc(C(=O)OCC(=O)NC2CCCC2)cc1C returned GDH-TPI counter-1 2, RecA splice inh -1, Mtb FBA inh 2, Rv3671c protease 1, Mtb UGM inh -1 and Mtb betalactam 1.
`Cc1ccc(C)c(NC(=O)c2cc[n+](C)cc2)c1` gave GDH-TPI counter-1 9, RecA splice inh -2, Mtb FBA inh 0, Rv3671c protease -7, Mtb UGM inh 3 and Mtb betalactam -4.
For CCOc1ccc(C(=O)NCc2ccccc2OC)cc1 the results were GDH-TPI counter-1 11, RecA splice inh -2, Mtb FBA inh 3, Rv3671c protease -3, Mtb UGM inh 0 and Mtb betalactam 4.
CC(=O)Nc1ccc(S(=O)(=O)N2CCC(C(=O)N[C@@H](C)C(=O)NC3CCCC3)CC2)cc1 was read as GDH-TPI counter-1 -2, RecA splice inh 2, Mtb FBA inh 6, Rv3671c protease 2, Mtb UGM inh 1 and Mtb betalactam -8.
CC(C)[C@@H]1CC[C@@H](C)C[C@H]1O was read as GDH-TPI counter-1 -4 and Mtb FBA inh -3.
`Cc1cc(O)c(C(C[N+](=O)[O-])c2ccc(Cl)cc2)c(=O)o1` (centres undefined) gave GDH-TPI counter-1 9, RecA splice inh 2, Mtb FBA inh 102*, Rv3671c protease 9, Mtb UGM inh 2, Mtb betalactam -1, Mtb FBA inh conf -1 and GDH-TPI counter-2 -4.

Screens (PubChem)
